Screening results deposited in PubChem by several laboratories.
Bim-Mcl-1: disrupts Bim peptide binding to human Mcl-1; Q07820; Bead-based flow cytometry, Bim peptide-Mcl-1 binding; inhibition, % at 10 µM; hit rate 0.1% among 190,000; AID 1009; in the data active = inhibition above about 40%;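 note: 0% = no compound tracer wells and 100% = peptide blocker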
Target sequence (Q07820 whole entry, looked up): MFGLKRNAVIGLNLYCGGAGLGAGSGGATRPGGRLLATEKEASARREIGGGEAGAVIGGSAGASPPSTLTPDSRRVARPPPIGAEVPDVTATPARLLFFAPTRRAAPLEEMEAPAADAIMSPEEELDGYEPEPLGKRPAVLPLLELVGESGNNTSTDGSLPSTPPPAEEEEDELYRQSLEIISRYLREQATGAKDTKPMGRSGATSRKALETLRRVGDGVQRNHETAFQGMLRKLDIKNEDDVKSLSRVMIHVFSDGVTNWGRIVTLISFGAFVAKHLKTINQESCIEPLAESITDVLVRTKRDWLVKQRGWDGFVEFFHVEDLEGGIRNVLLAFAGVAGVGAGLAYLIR
Mcl1 Bid PPI: Mcl-1/Bid interaction inhibition. inhibition, % at 21.7 µM. hit rate 0.97% among 220,000. Q07820. TR-FRET Mcl-1/Bid-Dy647 peptide binding, 1536-well. AID 1021;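 active = compounds that cut the binding signal by more than half at the single screening dose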;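 note: His-tagged Mcl-1 with europium anti-His antibody binding Bid BH3 peptide; 0% = Mcl-1 plus peptide wells and 100% = peptide-only wells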
14-3-3 Bad inh: disrupts binding of bovine 14-3-3 zeta to phospho-Bad peptide | P63103 | TR-FRET 14-3-3zeta/Dy647-pBad peptide displacement, 1 h | inhibition, % at 21.7 µM | hit rate 0.71% among 220,000 | AID 781;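 active = inhibition above about 70%, limit read from the data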;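 note: 0% = full 14-3-3 plus peptide FRET controls and 100% = background without 14-3-3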
Target sequence (P63103 whole entry, looked up): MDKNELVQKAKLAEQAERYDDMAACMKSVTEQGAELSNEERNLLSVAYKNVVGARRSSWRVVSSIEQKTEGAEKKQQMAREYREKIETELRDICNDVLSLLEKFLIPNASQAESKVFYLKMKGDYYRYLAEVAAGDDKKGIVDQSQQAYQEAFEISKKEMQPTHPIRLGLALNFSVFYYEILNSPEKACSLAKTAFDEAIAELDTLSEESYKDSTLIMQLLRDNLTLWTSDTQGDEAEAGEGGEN
NCF1 inh: inhibitors of human p47phox binding | AID 1274 | p47phox/p22phox peptide binding, fluorescence polarization, 2 h | hit rate 0.53% among 220,000 | P14598 | inhibition, % at 24.7 µM;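 active = inhibition above about 30%, limit read from the data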;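 note: 0% = p47phox with labelled peptide and 100% = labelled peptide alone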
Mcl1-Noxa inh: disrupts binding of human Mcl-1 to Noxa peptide. Q07820. TR-FRET Mcl-1/Noxa peptide binding, 2 h. inhibition, % at 21.7 µM. hit rate 1.5% among 220,000. AID 1022;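 active = compounds that cut the protein-peptide binding signal by more than 50% relative to plate controls in a single-dose test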;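 note: His-tagged Mcl-1 with rhodamine Noxa BH3 peptide and terbium anti-His antibody; 0% = Mcl-1 plus Noxa peptide wells and 100% = peptide-only wells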
Starred values were filed as active, the others as inactive; · = no result given; [ ] = another dose, or the depositor's remark. In the library only some 3.1% were active in any assay of this set; here they are far more common.

SMILES	Bim-Mcl-1	Mcl1 Bid PPI	14-3-3 Bad inh	NCF1 inh	Mcl1-Noxa inh
COC(=O)c1ccc(OCc2cc(=O)n3ccsc3n2)cc1	-5	65*	56	-8	29
O=C(Nc1ccc(-c2cc3ccccc3oc2=O)c(Cl)c1)c1cccnc1	-3	-12	59	-20	-92
NC(N)=NCC(O)CN(c1ccccc1)c1ccccc1 (stereo not drawn)	·	-15	-2	2	11
CCOC(=O)c1cnc(SCC(=O)Nc2nc(C)c(C)s2)nc1N	-2	-20	3	2	13
CCN(CC)S(=O)(=O)c1cccc(C(=O)N/N=C/c2ccc(O)c(O)c2O)c1	44*	-81	-10	-20	95*
CN1CCN(Cc2cccc(Oc3ccc(Cl)cc3)c2)CC1	-1	67*	62	-1	27
CS/C(=N\S(=O)(=O)c1cccs1)NC(=O)CSc1nc2ccccc2s1	1	-5	73*	-42	53*
CCCOC(=O)Nc1c(C)cccc1C(C)C	-3	-24	5	1	10
CN1C(=O)/C(=C/c2ccccc2OCc2ccccc2F)NC1=S	3	-57	-10	-13	-26
Nc1[nH]n(-c2ccccc2)c(=O)c1N=Nc1ccccc1	·	-21	-3	-1	3
CCN1C(=O)[C@@H]2C(C(=O)c3cnccn3)=NN[C@@H]2C1=O	·	-21	1	-7	-6
Cc1snc(SCC(=O)c2ccc(F)cc2)c1C#N	0	-26	-6	2	-2
CN(CCc1ccccn1)C(=O)CCC1CCCN(C(=O)c2c3c(nn2C)CCCC3)C1 (stereo not drawn)	-1	-15	0	-1	13
Cc1c(NC(=O)c2ccc(-c3ccccc3)cc2)cccc1C(=O)O	·	-8	0	-11	13
CN(CCO)S(=O)(=O)c1ccc2c(c1)C(=NO)c1cc(S(=O)(=O)N(C)CCO)ccc1-2	5	83*	-8	-10	39
COc1ccc(NC(=O)CN2C(=O)/C(=C3\SC(=S)N(C4CCS(=O)(=O)C4)C3=O)c3ccccc32)cc1 (stereo not drawn)	·	91*	60	52*	89*
O=C(CSc1ccc2ccccc2n1)Nc1nsc(-c2ccc(Cl)cc2)n1	-270	61*	52	19	19
C/C(=N/NC(=O)c1cc(O)c(O)c(O)c1)c1ccc([N+](=O)[O-])cc1	8	-50	-3	-4	59*
CN(C)c1ccc(NC(=O)Nc2csc3ccccc23)cc1	·	-8	6	-3	57*
O=C(OCc1cc(=O)n2c(n1)sc1ccccc12)c1ccc(O)cc1O	0	-15	16	-149	41
CCC(C(=O)Nc1cc(Cl)ccc1OC)c1ccccc1 (stereo not drawn)	-1	4	3	12	-1
c1ccc2c(-c3cn4ccccc4n3)c[nH]c2c1	0	-31	-12	-11	11
Cc1ccc(-c2cc(C(=O)Nc3ccccn3)c3ccccc3n2)o1	-2	0	9	-9	82*
CC(=C/c1ccccc1)/C=C1/SC(N2CCOCC2)=NC1=O	0	64*	7	-10	40
C/C(=N\OC(=O)Nc1ccccc1)c1cnn(-c2cc(C(F)(F)F)cc(C)n2)c1C	·	-9	1	-6	-12
SMILES	Bim-Mcl-1	Mcl1 Bid PPI	14-3-3 Bad inh	NCF1 inh	Mcl1-Noxa inh
Cc1c(Cl)cccc1Nc1nc(N)nc(CN2CCc3ccccc3C2)n1	0	-3	3	-9	20
O=C1CCCC/C1=C/Nc1cccc(C(F)(F)F)c1	2	-44	93*	-3	15
CCOC(=O)N1CCC(NC(=O)c2ccc3c(c2)sc2nc(-c4cccc(OC)c4)cn23)CC1	-14	-87	75*	13	-2
O=C(COC(=O)CCCc1c[nH]c2ccccc12)Nc1ccc2c(c1)OCO2	-6	-32	-13	-16	56*
Cc1ccc([N+](=O)[O-])cc1NC(=O)Cc1ccc(F)cc1	-3	18	-22	-12	-1
O=C1Cc2ccccc2C(c2ccccc2)N1 (stereo not drawn)	0	-13	79*	0	-12
COc1ccc(C(=O)CSc2nnc(CN3CCCCC3)n2-c2ccc(F)cc2)cc1OC	-7	-6	6	-4	3
NC(=O)C1CCN(C2=C(Cl)C(=O)c3ccccc3C2=O)CC1	16	27	7	7	88*
COc1cccc2c1C(=O)c1c(O)c3c(c(O)c1C2=O)C[C@@](O)(C(=O)CO)C[C@@H]3O[C@H]1C[C@H](N)[C@H](O)[C@H](C)O1	34	10	96*[fluorescence artefact?]	-253	60*
CN(C)c1ccc(/C=C2\N=C(c3ccc(Cl)c([N+](=O)[O-])c3)NC2=O)cc1	0	40	57	·	73*
O=C(O)/C(=C\c1ccc(Cl)c([N+](=O)[O-])c1)c1ccc(S(=O)(=O)N2CCCCC2)s1	-1	-6	-2	-12	56*
COC(=O)c1cnn(-c2ccc(Cl)cc2)c1/C=N/NC(N)=S	·	-17	-5	-1	32
Cc1ccc(CNC(=O)C(=O)NCC2OCCN2C(=O)c2cccs2)cc1 (stereo not drawn)	-4	-31	5	-8	0
COc1ccccc1NC(=O)CSCc1nc2ccccc2[nH]1	-4	52*	4	-1	13
CN(C)c1ccc(/C=N/N2CCN(c3ccccn3)CC2)cc1	·	-26	-2	8	17
COc1ccc(-c2nnc(CSc3nc4ccccc4c(=O)n3CC(C)C)o2)cc1OC	3	1	·	37*	-26
Cc1nn(-c2ccc(Cl)c(Cl)c2)c(C)c1C(=O)O	54*	-10	-5	-2	-3
O=C1C2C3C=CC(C4CC34)C2C(=O)N1c1ccc2c(c1)OCO2 (stereo not drawn)	-2	-20	-10	-1	11
COc1ccc(-c2cc(C(F)(F)F)n3nc(C(=O)O)nc3n2)cc1	3	19	24	65*	19
N#Cc1ccsc1NC(=O)CSc1nnnn1-c1ccc(O)cc1	-1	-17	-1	·	66*
CCOC(=O)CC(C(=O)OCC)P(=O)(c1ccccc1)c1ccccc1 (stereo not drawn)	-2	-6	5	17	6
NC(=O)c1ccc2c(=O)n3c(-c4cccs4)csc3nc2c1	·	-26	-3	-12	14
O=C(NCCCCc1ccccc1)C12CN(Cc3ccccc3)CC1C(c1ccc([N+](=O)[O-])cc1)=NO2 (stereo not drawn)	1	13	44	-4	18
CN1C(=O)C(O)(C2COC(C)(C)CC2=O)c2ccccc21 (stereo not drawn)	-1	-43	-12	-2	6
N#Cc1nc(-c2ccc(OCc3ccccc3)cc2)oc1N1CCC(C(N)=O)CC1	1	24	20	55*	16
Cc1nc(SCC(O)CCl)c([N+](=O)[O-])[nH]1 (stereo not drawn)	-2	4	2	-4	7
Cc1oc2c(C)c(O)ccc2c(=O)c1-c1nncn1-c1ccccc1	-3	-12	2	-17	46
CC(=O)N(/N=C/c1cccc(C)c1)c1nc(-c2ccc(Br)cc2)cs1	-2	99*	-14	-7	2
COc1ccc(NC(=O)c2noc3c2CCC3)cc1	-1	-11	7	6	38
